# Laboratory results taken from ChEMBL document CHEMBL3988442, “University of Dundee, Small-Polar-MMV Screening Library” (2021).
# For some assays here: Entries with a potency or affinity are not part of this list.
# Columns and labels:
# Design in all cases: scale not given: direction of the effect not stated beside the values
# [1] = molecular target: Protein translocase subunit SecA (Escherichia coli (strain K12)) (UniProt P10408); experiment: Assay to Identify E. coli SecA ATPase Inhibitors; assay type: functional; conditions: 30 µM
# Chain of Protein translocase subunit SecA (Escherichia coli (strain K12)) (P10408 whole entry): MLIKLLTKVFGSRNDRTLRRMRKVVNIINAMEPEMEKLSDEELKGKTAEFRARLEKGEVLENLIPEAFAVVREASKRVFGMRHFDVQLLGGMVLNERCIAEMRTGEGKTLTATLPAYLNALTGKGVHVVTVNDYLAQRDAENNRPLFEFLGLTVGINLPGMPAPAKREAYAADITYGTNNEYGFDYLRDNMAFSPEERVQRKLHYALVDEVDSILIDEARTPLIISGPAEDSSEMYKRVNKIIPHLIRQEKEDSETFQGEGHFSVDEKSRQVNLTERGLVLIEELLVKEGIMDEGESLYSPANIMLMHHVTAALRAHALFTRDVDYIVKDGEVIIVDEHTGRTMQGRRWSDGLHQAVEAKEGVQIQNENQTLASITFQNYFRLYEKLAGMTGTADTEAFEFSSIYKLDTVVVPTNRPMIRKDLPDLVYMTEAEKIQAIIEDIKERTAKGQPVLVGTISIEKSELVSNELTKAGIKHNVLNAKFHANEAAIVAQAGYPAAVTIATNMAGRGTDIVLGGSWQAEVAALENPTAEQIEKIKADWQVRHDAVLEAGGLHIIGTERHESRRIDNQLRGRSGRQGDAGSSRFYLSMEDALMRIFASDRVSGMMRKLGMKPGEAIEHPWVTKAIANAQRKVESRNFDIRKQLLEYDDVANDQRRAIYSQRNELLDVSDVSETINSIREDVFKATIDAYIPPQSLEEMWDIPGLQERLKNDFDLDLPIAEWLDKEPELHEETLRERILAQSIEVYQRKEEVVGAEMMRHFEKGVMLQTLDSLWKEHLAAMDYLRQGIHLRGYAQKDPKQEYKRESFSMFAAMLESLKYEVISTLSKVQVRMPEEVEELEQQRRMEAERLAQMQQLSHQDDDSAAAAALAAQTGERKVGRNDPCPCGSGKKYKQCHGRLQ
# [2] = molecular target: T1, Ubiquitin-activating enzyme e1, putative (Leishmania donovani (strain BPK282A1)) (UniProt E9BSI1); experiment: Leishmania donovani Ubiquitin Activating Enzyme (LdE1); assay type: functional; conditions: 30 µM
# T1 sequence (whole entry): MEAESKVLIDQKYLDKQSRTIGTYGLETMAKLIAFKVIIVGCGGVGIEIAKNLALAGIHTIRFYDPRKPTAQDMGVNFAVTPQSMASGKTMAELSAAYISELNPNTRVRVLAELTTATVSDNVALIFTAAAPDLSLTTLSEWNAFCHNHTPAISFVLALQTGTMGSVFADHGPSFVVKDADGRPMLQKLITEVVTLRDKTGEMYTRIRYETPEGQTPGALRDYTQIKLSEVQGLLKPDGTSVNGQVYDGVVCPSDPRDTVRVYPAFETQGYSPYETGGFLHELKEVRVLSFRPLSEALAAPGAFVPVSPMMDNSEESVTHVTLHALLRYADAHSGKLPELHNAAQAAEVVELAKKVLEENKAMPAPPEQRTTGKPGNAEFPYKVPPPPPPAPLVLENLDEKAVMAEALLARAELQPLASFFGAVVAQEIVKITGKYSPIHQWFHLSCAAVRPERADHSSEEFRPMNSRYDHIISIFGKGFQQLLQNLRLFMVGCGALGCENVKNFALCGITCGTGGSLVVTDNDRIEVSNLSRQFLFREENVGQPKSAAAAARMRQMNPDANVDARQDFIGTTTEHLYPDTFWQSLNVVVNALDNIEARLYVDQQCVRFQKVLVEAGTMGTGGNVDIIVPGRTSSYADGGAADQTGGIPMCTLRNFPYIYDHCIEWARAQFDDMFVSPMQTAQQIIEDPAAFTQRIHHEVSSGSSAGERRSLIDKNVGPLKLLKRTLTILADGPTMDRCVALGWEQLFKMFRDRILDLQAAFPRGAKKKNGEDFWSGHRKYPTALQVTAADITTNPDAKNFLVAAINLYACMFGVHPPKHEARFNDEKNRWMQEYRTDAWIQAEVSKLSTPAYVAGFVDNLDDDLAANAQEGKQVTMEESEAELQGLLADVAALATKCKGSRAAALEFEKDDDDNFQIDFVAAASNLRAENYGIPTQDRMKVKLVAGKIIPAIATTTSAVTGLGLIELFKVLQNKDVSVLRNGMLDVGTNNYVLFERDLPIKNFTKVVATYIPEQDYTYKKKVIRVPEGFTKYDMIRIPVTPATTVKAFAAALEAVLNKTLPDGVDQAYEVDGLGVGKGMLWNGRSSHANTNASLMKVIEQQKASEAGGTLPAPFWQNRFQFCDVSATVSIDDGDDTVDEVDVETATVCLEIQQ
# [3] = molecular target: AMP-activated protein kinase, AMPK (Homo sapiens) (UniProt P54646+O43741+P54619+Q9UGJ0+Q9Y478+Q13131+Q9UGI9); experiment: AMP-dependent Kinase enzyme assay. An in vitro enzyme assay that detects ADP turnover that is directly proportional to AMPK activity. This uses naive AMPK that is activated during the assay with MK-8722; assay type: functional; conditions: 30 µM
# [4] = molecular target: Sialic acid-binding Ig-like lectin 9 (Homo sapiens) (UniProt Q9Y336); experiment: Hs-Siglec9 ALPHAscreen SOP 20170721; conditions: 10 µM
# Chain of Sialic acid-binding Ig-like lectin 9 (Homo sapiens) (Q9Y336 whole entry): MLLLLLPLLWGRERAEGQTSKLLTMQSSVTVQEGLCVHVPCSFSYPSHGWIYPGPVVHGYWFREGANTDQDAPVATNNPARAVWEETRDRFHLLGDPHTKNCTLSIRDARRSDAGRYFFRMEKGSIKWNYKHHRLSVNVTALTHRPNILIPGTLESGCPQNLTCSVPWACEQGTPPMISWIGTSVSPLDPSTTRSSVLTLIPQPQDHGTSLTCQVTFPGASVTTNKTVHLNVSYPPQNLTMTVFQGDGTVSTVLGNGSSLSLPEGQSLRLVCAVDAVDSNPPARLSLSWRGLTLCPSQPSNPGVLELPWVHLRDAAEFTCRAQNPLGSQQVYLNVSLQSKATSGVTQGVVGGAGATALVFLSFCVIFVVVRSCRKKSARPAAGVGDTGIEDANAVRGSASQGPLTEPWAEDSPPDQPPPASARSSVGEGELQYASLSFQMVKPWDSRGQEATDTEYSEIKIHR
# Trypanosoma cruzi = experiment: Trypanosoma cruzi phosphomannomutase and mannose-1-phosphate guanylyltransferase assay; assay type: functional; conditions: 10 µM
# [5] = molecular target: T2, Arginase-2, mitochondrial (Homo sapiens) (UniProt P78540); experiment: in vitro enzyme assay to detect the production of urea directly proportional to the activity of Arginase II; assay type: functional; conditions: 33.3 µM; also: in the data most compounds retested in dose-response had high values
# T2 sequence (whole entry): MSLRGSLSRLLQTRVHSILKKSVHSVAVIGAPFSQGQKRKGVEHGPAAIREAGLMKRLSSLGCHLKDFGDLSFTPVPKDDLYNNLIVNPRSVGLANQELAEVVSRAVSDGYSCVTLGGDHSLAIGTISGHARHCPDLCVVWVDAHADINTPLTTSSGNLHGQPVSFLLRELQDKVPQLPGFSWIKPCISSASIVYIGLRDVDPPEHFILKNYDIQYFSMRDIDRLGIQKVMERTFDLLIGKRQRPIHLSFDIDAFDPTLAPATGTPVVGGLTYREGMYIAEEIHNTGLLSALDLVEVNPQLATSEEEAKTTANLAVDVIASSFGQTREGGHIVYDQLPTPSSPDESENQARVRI
# [6] = molecular target: T3, Proteasome subunit beta (Trypanosoma cruzi) (UniProt O96673); experiment: Trypanosoma cruzi proteasome chymotrypsin-like activity (TcProtChymo) assay.; also: in the data most compounds retested in dose-response had high values; assay type: functional; conditions: 9.37 µM
# T3 sequence (whole entry): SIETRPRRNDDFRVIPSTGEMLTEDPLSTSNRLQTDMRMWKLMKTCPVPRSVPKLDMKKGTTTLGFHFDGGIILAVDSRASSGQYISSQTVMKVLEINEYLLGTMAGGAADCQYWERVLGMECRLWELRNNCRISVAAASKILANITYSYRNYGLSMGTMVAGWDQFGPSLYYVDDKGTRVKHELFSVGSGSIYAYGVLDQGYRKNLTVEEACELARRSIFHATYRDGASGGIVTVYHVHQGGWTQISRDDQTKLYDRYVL
# Homo sapiens = species: Homo sapiens; experiment: To identify inhibition of the IFN signalling (Jak-Stat) pathway via expression of an eGFP reporter gene under the control of an IFN-stimulated response element (ISRE) containing MxA promoter.; assay type: functional; conditions: 30 µM
# [7] = molecular target: T4, Tyrosyl-tRNA synthetase, putative (Trypanosoma cruzi (strain CL Brener)) (UniProt Q4DSP6); experiment: Trypanosoma cruzi tyrosyl tRNA synthetase (TcYRS) _High Tyrosine SOP; assay type: functional; conditions: 30 µM; also: in the data most compounds retested in dose-response had high values
# T4 sequence (whole entry): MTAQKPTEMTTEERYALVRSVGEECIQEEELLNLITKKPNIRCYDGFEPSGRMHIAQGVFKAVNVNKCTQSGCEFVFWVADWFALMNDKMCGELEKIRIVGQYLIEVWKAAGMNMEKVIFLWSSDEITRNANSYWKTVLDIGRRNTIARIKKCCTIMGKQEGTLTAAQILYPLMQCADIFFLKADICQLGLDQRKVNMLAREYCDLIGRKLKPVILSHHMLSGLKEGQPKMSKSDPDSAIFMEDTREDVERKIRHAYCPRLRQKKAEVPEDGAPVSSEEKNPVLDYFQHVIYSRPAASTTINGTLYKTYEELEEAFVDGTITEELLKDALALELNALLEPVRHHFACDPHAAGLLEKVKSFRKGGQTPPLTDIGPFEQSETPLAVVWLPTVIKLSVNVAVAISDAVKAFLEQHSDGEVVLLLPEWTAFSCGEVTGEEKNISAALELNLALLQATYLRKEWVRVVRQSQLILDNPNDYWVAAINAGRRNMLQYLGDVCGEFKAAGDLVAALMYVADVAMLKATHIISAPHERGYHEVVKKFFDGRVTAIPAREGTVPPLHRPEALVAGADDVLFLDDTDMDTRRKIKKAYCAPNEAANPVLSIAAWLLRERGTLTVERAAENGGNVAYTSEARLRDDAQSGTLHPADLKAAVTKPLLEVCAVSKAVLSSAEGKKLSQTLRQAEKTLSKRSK
# [8] = molecular target: T4, Tyrosyl-tRNA synthetase, putative (Trypanosoma cruzi (strain CL Brener)); experiment: Trypanosoma cruzi tyrosyl tRNA synthetase (TcYRS) SOP; assay type: functional; conditions: 30 µM
# [9] = molecular target: Chromo domain-containing protein 1 (Saccharomyces cerevisiae (strain ATCC 204508 / S288c) (Baker's yeast)) (UniProt P32657); experiment: ScCHD-1 Enzyme Inhibition Assay; assay type: functional; conditions: 30 µM; also: in the data most compounds retested in dose-response had high values
# Chain of Chromo domain-containing protein 1 (Saccharomyces cerevisiae (strain ATCC 204508 / S288c) (Baker's yeast)) (P32657 whole entry, the tested form may be a part): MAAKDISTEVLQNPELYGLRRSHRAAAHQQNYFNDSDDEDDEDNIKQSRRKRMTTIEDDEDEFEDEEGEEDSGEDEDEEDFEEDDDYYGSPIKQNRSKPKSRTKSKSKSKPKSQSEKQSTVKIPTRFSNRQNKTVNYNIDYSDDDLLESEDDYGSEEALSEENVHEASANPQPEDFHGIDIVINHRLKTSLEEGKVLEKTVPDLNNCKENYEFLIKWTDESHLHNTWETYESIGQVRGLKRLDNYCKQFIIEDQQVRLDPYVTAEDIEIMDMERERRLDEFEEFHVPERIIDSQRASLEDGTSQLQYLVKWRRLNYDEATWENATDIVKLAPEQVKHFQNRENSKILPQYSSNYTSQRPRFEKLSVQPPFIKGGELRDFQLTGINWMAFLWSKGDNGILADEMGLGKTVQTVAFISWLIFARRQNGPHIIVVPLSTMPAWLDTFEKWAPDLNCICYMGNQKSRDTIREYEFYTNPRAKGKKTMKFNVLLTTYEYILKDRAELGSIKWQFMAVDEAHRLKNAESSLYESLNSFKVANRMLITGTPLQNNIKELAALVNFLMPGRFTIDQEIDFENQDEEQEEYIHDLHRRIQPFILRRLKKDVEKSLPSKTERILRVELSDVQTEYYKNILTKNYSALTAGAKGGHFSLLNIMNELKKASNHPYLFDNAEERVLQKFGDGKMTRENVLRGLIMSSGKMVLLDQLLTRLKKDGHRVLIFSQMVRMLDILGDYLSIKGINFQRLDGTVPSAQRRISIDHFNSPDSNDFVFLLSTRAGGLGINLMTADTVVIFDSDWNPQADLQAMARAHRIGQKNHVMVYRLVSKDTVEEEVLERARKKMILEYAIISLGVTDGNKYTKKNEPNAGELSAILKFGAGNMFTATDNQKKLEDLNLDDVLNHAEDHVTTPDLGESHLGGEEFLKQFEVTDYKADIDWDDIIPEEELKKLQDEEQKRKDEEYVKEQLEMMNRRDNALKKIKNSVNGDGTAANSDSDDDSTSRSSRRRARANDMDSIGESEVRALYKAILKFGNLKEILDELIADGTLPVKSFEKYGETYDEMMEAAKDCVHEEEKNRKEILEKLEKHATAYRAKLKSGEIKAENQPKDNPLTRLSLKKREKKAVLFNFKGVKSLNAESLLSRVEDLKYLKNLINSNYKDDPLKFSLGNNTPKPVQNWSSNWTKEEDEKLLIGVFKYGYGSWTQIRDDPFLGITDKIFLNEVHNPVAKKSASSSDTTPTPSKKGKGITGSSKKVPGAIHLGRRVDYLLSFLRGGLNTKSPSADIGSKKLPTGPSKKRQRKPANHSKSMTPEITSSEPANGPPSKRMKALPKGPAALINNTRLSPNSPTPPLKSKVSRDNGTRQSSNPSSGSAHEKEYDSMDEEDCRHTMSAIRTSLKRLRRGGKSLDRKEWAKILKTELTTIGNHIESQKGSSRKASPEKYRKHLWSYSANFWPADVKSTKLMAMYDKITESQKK
SMILES,Percent Effect [1],Percent Effect [2],Percent Effect [3],Percent Effect [4],Percent Effect (Trypanosoma cruzi),Percent Effect [5],Percent Effect [6],Percent Effect (Homo sapiens),Percent Effect [7],Percent Effect [8],Percent Effect [9]
Cn1cc(N2CCCC(NCc3cccc4c3OCCCO4)C2)cn1 (configuration not stated),-4.17%,16.2%,-10%,1.61%,0.472%,-4.01%,0.721%,3.65%,7.39%,23.5%,-7.98%
COc1ccc(F)c(CN2CCC3(CCC(=O)N(CC(N)=O)C3)CC2)c1,-4.11%,5.33%,-12.6%,-1.01%,-3.02%,-3.12%,12.4%,36.4%,6.01%,8.64%,-5.79%
O=C(N1CCCC1)N1CCN(CC2CC2)c2ncccc2C1,-3.07%,5.33%,8.78%,-0.324%,-6.69%,7.69%,21.8%,10.6%,4.25%,1.28%,-4.2%
Cn1ccnc1CN1CCC2(CC1)CN(CC1CC1)C(=O)CO2,-1.66%,0%,7.96%,-0.145%,-0.296%,-1.94%,0.522%,12.5%,4.23%,8.97%,90.8%
Cc1nc(CN2CCOC(CN(C)c3cccnn3)C2)cs1 (configuration not stated),0.938%,0%,-2.69%,-0.951%,4.8%,1.47%,5.74%,10.8%,2.86%,2.35%,0.286%
Cn1cc(CN2CCCN(C(=O)c3ccc4c(c3)COC4)CC2)cn1,-5.64%,18.4%,-1.04%,13.2%,-3.27%,-2.16%,12.6%,8.45%,7.39%,11.1%,-0.916%
CC(=O)Nc1nc(C(=O)N2CCCC2c2noc(C)n2)cs1 (configuration not stated),-6.47%,-5.2%,10.4%,-6.87%,-7.12%,2.13%,-2.2%,22.6%,-1.94%,-17.1%,-6.82%
Cc1nn(C)c2c(N3CCN(C(=O)C4CCC4)CC3)ncnc12,-0.898%,9.33%,2.37%,-1.34%,-6.48%,-2.99%,13.7%,14.9%,-15.9%,15.4%,-9.22%
c1ccc(-c2nnn3c2COC(CNCC2CCOCC2)C3)cc1 (configuration not stated),-4.05%,8%,10.9%,4.62%,-0.984%,-1.63%,0.0881%,12.3%,7.45%,19.2%,-2.25%
Cc1nc(C)n(CC2CCCN(Cc3cccc(C#N)c3)C2)n1 (configuration not stated),-3.63%,-18.9%,-7.23%,5.42%,-1.23%,-7.62%,5.59%,3.79%,6.4%,13.6%,-5.48%
CC(=O)NC(C)(C)C(=O)Nc1ncc(Cc2ccc(C)c(F)c2)s1,-2.79%,13.9%,1.18%,3.12%,8.51%,-2.37%,13.2%,28.2%,5.21%,17.7%,-33.1%
COC(=O)c1cccc(OCCn2nc(-c3cccs3)oc2=O)c1,-3.91%,-5.41%,-4.63%,7.61%,-4.36%,-3.14%,1.44%,22.8%,-16.8%,-6.1%,3.23%
CNC(=O)CCc1cc(C)nc(C2CCCN2)n1 (configuration not stated),-2.12%,-1.35%,6.23%,2.54%,-1.78%,3.02%,5.62%,13.2%,3.23%,-3.9%,6.64%
Cc1cnn(CC2CCCN2CCCc2nc3ccccc3o2)c1 (configuration not stated),-6.63%,13.5%,-13.1%,10.9%,4.18%,-4.99%,6.82%,4.32%,6.93%,18.3%,-7.36%
CC(Sc1nnnn1C1CCOCC1)C(=O)NC1CCCCC1 (configuration not stated),-6.54%,2.67%,-2.78%,37.4%,3.21%,3.65%,13.8%,24.9%,7.1%,16.1%,-4.98%
CC(=O)c1cn(CCC(=O)N[C@H](C(=O)O)C(C)C)c2ccccc12,-1.16%,12%,3.61%,-0.198%,-2.95%,-9.68%,11.7%,8.13%,7.41%,15.4%,-3.85%
O=C(CN1CCCC1Cn1cncn1)NCCOc1cccc(F)c1 (configuration not stated),-4.88%,0%,-3.72%,14.3%,-0.84%,-2.52%,-3.47%,-2.63%,0.493%,1.24%,5.23%
CCc1nc(CN2CCCC(NCc3nnc(C4CC4)o3)C2)no1 (configuration not stated),-2.45%,18.2%,3.2%,-12.1%,1.67%,-0.632%,10.4%,-0.806%,11.4%,25.9%,-21.2%
O=C(c1ccccn1)N1C[C@@H]2CC[C@H](C1)N(C(=O)CCc1ccsc1)C2,-0.66%,7.79%,1.47%,8.15%,-4.82%,-5.52%,13.3%,5.27%,7.53%,13.6%,-2.49%
CS(=O)(=O)N1CCC(C(=O)NC(Cc2ccsc2)c2nccs2)CC1 (configuration not stated),-5.37%,9.46%,6.1%,-1.37%,-3.36%,-1.16%,2.65%,12.9%,0%,11.7%,2.8%
CC(=O)N1CCCCC1c1cc(C(=O)N2CCOCC2)[nH]n1 (configuration not stated),-1.41%,14.9%,11%,-1.29%,-1.38%,-0.232%,6.86%,2.98%,5.38%,14.3%,-10.1%
Cc1ccc(CN2CCOC3(CCCN(C(=O)c4ccco4)C3)C2)s1 (configuration not stated),-0.789%,15.6%,-0.0266%,8.56%,5.41%,-19.3%,17.6%,-8.94%,6.45%,13.6%,-2.11%
